# What was measured:
# Details in all cases: concentration: 1 μM, replicates: in singlicate; n = 1
# CHEK2 = system: CHEK2
# CIT = system: CIT
# CLK1 = system: CLK1
# CLK2 = system: CLK2
# CLK3 = system: CLK3
# CLK4 = system: CLK4
# CSF1R-autoinhibited = system: CSF1R-autoinhibited
# CSF1R = system: CSF1R
# CSK = system: CSK
# CSNK1A1L = system: CSNK1A1L
# CSNK1A1 = system: CSNK1A1
# CSNK1D = system: CSNK1D
# CSNK1E = system: CSNK1E
# CSNK1G1 = system: CSNK1G1
# CSNK1G2 = system: CSNK1G2
# CSNK1G3 = system: CSNK1G3
# CSNK2A1 = system: CSNK2A1
# CSNK2A2 = system: CSNK2A2
# CTK = system: T1, CTK
# T1 construct: gene MATK
# DAPK1 = system: DAPK1
# 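Also: KINOMEscan kinase panel screen.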
Structure (SMILES),%Inh (CHEK2) [%],%Inh (CIT) [%],%Inh (CLK1) [%],%Inh (CLK2) [%],%Inh (CLK3) [%],%Inh (CLK4) [%],%Inh (CSF1R-autoinhibited) [%],%Inh (CSF1R) [%],%Inh (CSK) [%],%Inh (CSNK1A1L) [%],%Inh (CSNK1A1) [%],%Inh (CSNK1D) [%],%Inh (CSNK1E) [%],%Inh (CSNK1G1) [%],%Inh (CSNK1G2) [%],%Inh (CSNK1G3) [%],%Inh (CSNK2A1) [%],%Inh (CSNK2A2) [%],%Inh (CTK) [%],%Inh (DAPK1) [%]
O=C(O)COc1ncnc2cc(-c3ccc4[nH]ncc4c3)sc12,1,8,76,43,0,79,0,0,0,0,33,0,0,17,10,34,37,20,14,17
Cn1ccc2ncnc(Oc3ccc(Nc4nc5ccccc5[nH]4)cc3)c21,23,8,0,12,0,0,0,17,0,8,0,0,0,0,0,0,0,0,0,0
CCn1c(-c2cccnc2O)nc2cnccc21 [SB-736715],0,0,10,0,0,0,2,0,0,84,16,0,0,0,0,0,0,0,3,0
Cl.O=C(Nc1cccc(-c2nn3ncccc3c2-c2ccnc(Nc3cccnc3)n2)c1)c1c(F)cccc1F [GSK312879],0,30,19,3,0,12,0,17,18,4,0,15,24,8,0,15,1,0,25,2
Cc1ccc(NC(=O)Nc2cc(C(C)(C)C)nn2-c2ccccc2)cc1 [GSK1014915],0,29,33,0,14,15,0,30,0,9,0,13,0,0,0,25,13,0,18,6
Cc1cccc(-c2nc(Nc3ccncc3)c3ccccc3n2)n1 [GW855857],0,91.1,10,8,31,0,0,0,4,10,46,73,77,0,20,12,0,0,0,0
Cc1c(O)cccc1Nc1ccnc2ccc(C(F)(F)F)cc12.Cl [GW466413],0,42,22,14,0,38,0,0,0,3,0,0,22,0,0,0,0,0,0,0
O=C(Nc1ccc2c(c1)OCO2)NC1CCN(c2ccnc(Nc3ccc(F)cc3)n2)C1 (centres unmarked) [GSK1379724],0,23,10,0,0,6,0,0,1,2,0,21,0,0,0,8,0,0,0,0
COc1ccc(Nc2nccc(NCCNC(=O)Nc3ccccc3F)n2)cc1 [GSK1379901],0,0,32,0,100,29,0,11,3,0,0,7,99.4,7,0,25,0,2,0,0
CC(C)(C)c1ccc(C(=O)Nc2cn3cc(Cl)ccc3n2)cc1,2,27,75,29,2,75,14,1,0,0,19,67,59,0,16,0,0,0,0,20
Cn1cncc1-c1ccc2ncnc(Nc3ccc(OCc4ccccc4)cc3)c2c1 [GW320571],0,6,23,57,100,32,0,0,0,22,0,20,99.4,0,15,19,26,15,0,0
CCCc1ccc(S(=O)(=O)NC2CCN(c3ccnc(Nc4ccc(F)cc4)n3)C2)cc1 (centres unmarked) [GSK1379715],0,0,12,0,10,0,0,0,0,0,0,0,25,2,0,2,0,0,0,0
Cc1nnc(-c2ccc3occ(-c4ccc(S(C)=O)cc4)c3c2)[nH]1 (centres unmarked),10,0,0,22,0,29,8,5,0,26,0,0,0,8,4,0,63,72,21,10
Cc1cccc(-c2cc(Nc3ccncc3)c3ccccc3n2)n1 [GSK223675],0,23,22,0,10,5,0,8,0,0,0,14,50,10,0,17,7,2,0,18
Cc1cccc(-c2nc(-c3ccc(S(C)(=O)=O)cc3)sc2-c2ccnc(NCCc3ccccc3)c2)c1,0,0,8,2,12,1,1,72,2,0,0,1,8,5,1,0,0,28,0,0
COc1cccc(NC(=O)NC2CCN(c3ccnc(Nc4ccc(F)cc4)n3)C2)c1 (centres unmarked) [GSK1379721],27,23,25,1,21,0,17,14,6,0,0,0,37,9,0,27,0,10,0,10
COc1cccc(-c2cc(-c3c[nH]nc3-c3ccccn3)ccn2)c1 [GW680338],18,7,22,22,0,28,51,0,0,8,31,25,23,1,3,10,4,11,0,0
O=C1NC(=O)C(N2CCc3ccccc32)=C1c1ccccc1Cl [SB-373598],0,29,12,45,0,19,0,4,46,15,33,18,18,13,9,14,2,15,0,22
Cc1cc(NCC(c2ccccc2)c2ccccc2)nc(NCc2ccc(C(F)(F)F)cc2)n1 [GW497681],18,30,15,0,37,15,30,6,0,2,0,0,34,0,0,22,0,0,0,2
O=C(Nc1n[nH]c2nc(-c3nccs3)c(Br)cc12)C1CCCC1 [SB-742609],0,36,22,0,4,0,0,3,0,6,25,42,11,0,0,22,0,0,0,0
CC(=O)Nc1nc2cnc(Nc3cc(NC(=O)c4cccc(CCC#N)c4)ccc3C)nc2s1,0,34,0,3,0,12,0,90.9,0,0,23,3,0,2,7,0,0,9,0,0
O=C(Nc1n[nH]c2nc(-c3nccs3)c(Br)cc12)C1CC1 [SB-742251],0,3,1,0,11,0,17,0,0,19,0,21,14,13,0,0,0,36,15,0
Fc1cc(Cl)ccc1Nc1ccnc2cc(-c3ccc(CN4CCCCC4)o3)ccc12 [GW560116],35,63,11,0,0,27,0,20,0,1,0,7,46,11,0,23,0,94.6,0,1
C[C@@H]1CCCCN1c1cc(-c2ccc3c(N)n[nH]c3c2)nc(N)n1 [GSK2258759],12,36,12,0,0,13,13,2,2,0,0,39,35,6,0,26,6,76,0,18
Clc1cc(Cl)cc(Nc2ccnc(Nc3cc(Cl)cc(Cl)c3)n2)c1 [GSK175726],0,22,17,36,22,38,0,3,0,0,0,17,57,22,0,9,4,89,0,11
CCn1c(-c2ccccn2)nc2cnccc21 [SB-736398],0,20,3,0,0,4,4,42,0,0,0,0,4,0,0,0,0,0,0,0
Cc1cccc(-c2nc(Nc3ccc4[nH]ncc4c3)c3ccccc3n2)n1 [GW857175],0,9,33,14,4,12,33,7,0,0,0,28,28,15,0,18,94,–,18,10
Fc1cccc(COc2nnc(-c3ccc4c(c3)CCO4)o2)c1,10,0,32,13,0,53,0,11,0,12,0,0,0,10,4,0,42,60,0,24
Cc1ccccc1-n1cnc2c(N)ncnc21 [SKF-97510],0,0,2,26,0,0,0,6,7,0,0,5,11,0,0,0,0,0,0,94.8
CS(=O)(=O)c1ccc(-c2c(-c3ncn[nH]3)sc(N3CCOCC3)c2C#N)cc1,5,4,5,8,0,0,0,27,16,0,48,0,4,1,0,0,0,24,26,5
